# Reference: PubChem BioAssay (NCI)
# Compounds without any hit were thinned out: in the full panel of roughly 83,000, 20% have a hit.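 Single-concentration screen, 48 h exposure, 96-well plates. Endpoint: percent growth. Below 10 = active.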 Activity calls are given as the source filed them.
# System: SF-268 CNS
# Assay: NCI-60 one-dose screen, 48 h (100 = growth as untreated, 0 = no growth, -100 = all killed)
# Settings: 10 µM unless noted
row,Compound,growth
1,CN(C[C@H]1Cc2c(cccc2N2CCN(c3ncccn3)CC2)CN1)[C@H]1CCCc2cccnc21,60% (inactive)
2,COc1ccc(-c2cnoc2-c2ccc(OC)cc2O)cc1,39.9% (inactive)
3,COc1ccc(/C=N\NC(=O)CN2CCN(c3cc4c(cc3F)c(=O)c(C(=O)N/N=C/c3ccc(OC)c(OC)c3)cn4C3CC3)CC2)cc1OC,-10.9% (active)
4,C1=Cc2ccccc2N(c2nnc(-c3ccccc3)o2)c2ccccc21,91.7% (inactive)
5,COc1ccc(-c2nc3sc(-c4cc(OC)c(OC)c(OC)c4)nn3c2/C=C2/C(=O)Nc3ccc(F)cc32)cc1,-7.6% (active)
6,O=C(Oc1ccccc1[N+](=O)[O-])C1CCCN1C(=O)OCc1ccccc1 (stereo not drawn),108% (inactive)
7,CC(C)(C)OC(=O)NC(CSCc1ccccc1)C(=O)ON1C(=O)CCC1=O (stereo not drawn),102% (inactive)
8,O=S(=O)(NCCCNc1nccc(-n2ccc3cccnc32)n1)c1ccc(Br)cc1,94.9% (inactive)
9,COc1ccc(/C=C2\Oc3cc(OCCCN4CCCC4)ccc3C2=O)cc1,88.9% (inactive)
10,Cc1csc(NC(c2ccc(Br)cc2)c2c(C)nc3ccccn23)n1 (stereo not drawn),92.2% (inactive)
11,Cn1c(=O)cc(NC(=O)CN2CCN(c3cc4c(cc3F)c(=O)c(C(=O)O)cn4C3CC3)CC2)[nH]c1=O,92.7% (inactive)
12,CC(C)(C)n1cc(-c2ccnc(NCCNS(=O)(=O)c3ccc(F)cc3)c2)c(-c2cccc(O)c2)n1,54.7% (inactive)
13,CC(C)(C)n1cc(-c2ccnc(NCCNS(=O)(=O)c3ccc(Cl)cc3)c2)c(-c2cccc(O)c2)n1,54.7% (inactive)
14,O=C1Nc2ccc3c(c2/C1=C\c1cc2c(cc1Br)OCO2)OCO3,33.8% (inactive)
15,Cc1ccc(N2CCN(C(C)C(N)=O)CC2)cc1 (stereo not drawn),100% (inactive)
16,COc1cc(NC(N)=NCCC(C)(C)Oc2ccc(C(F)(F)F)cc2)ncc1C#N,30.8% (inactive)
17,CCc1ccc(-c2ccc(=O)n(-c3ccc(S(N)(=O)=O)cc3)n2)cc1,42.1% (inactive)
18,CC[N+](CC)=c1cc2oc3cc(N(C)C)ccc3nc-2cc1C,2.86% (active)
19,COc1cccc(-c2nc3sccn3c2-c2ccnc(NCCCNS(=O)(=O)c3ccc(F)cc3)c2)c1,41.2% (inactive)
20,N[C@H]1CN(C(=O)c2cc3cc(Br)c(F)c(F)c3[nH]2)C[C@@H]1O,88.5% (inactive)

row,Compound,growth
1,O=C(N/N=C/C=C\c1ccccc1)C(=O)N/N=C/C=C/c1ccccc1,105% (inactive)
2,O=C(O)COc1ccc(-c2cssc2=S)cc1,105% (inactive)
3,CCOC(=O)c1c(NS(=O)(=O)c2ccc(C)cc2)sc2c1CCC1(C2)OCCO1,93.6% (inactive)
4,Cc1nc2ncccc2nc1Nc1ccc(S(=O)(=O)Nc2ccccn2)cc1,98.4% (inactive)
5,Fc1ccc(Nc2ncnc3ccc(-c4cnc5[nH]ccc5c4)cc23)cc1Cl,32.8% (inactive)
6,COc1ccc(C2C(C#N)=C(N)Oc3c2ccc2ccccc32)cc1 (stereo not drawn),50.5% (inactive)
7,COc1ccc(C(=O)N2NC(=O)/C(=C/c3cn(-c4ccccc4)nc3-c3ccccc3)N=C2c2ccccc2)cc1,98.2% (inactive)
8,C=C1C(=O)O[C@H]2[C@H]1CC/C(Cn1cc(CNC(=O)Cc3cn(C(=O)c4ccc(Cl)cc4)c4ccc(OC)cc34)nn1)=C\CC[C@@]1(C)O[C@@H]21,9.83% (active)
9,CCCCC(CC)OC(=O)C(Br)CC (stereo not drawn),98.1% (inactive)
10,O=C1/C(=C/c2ccccc2)Oc2ccc(O)c(I)c21,82.6% (inactive)
11,COC(=O)c1cc2cc(-c3ccc(OC)cc3)cnc2[nH]1,45.5% (inactive)
12,c1coc(CNc2ccnc(Nc3ccc(OCCN4CCCCC4)cc3)n2)c1,90.4% (inactive)
13,COc1ccc2[nH]c(C(=O)OCc3ccc4c(Cl)cc(Cl)c(O)c4n3)cc2c1,-72.9% (active)
14,CCOC(=O)C1CCNC(=O)C1=O (stereo not drawn),108% (inactive)
15,O=C(O)C1CCCCN1c1nc(Cl)nc(Cl)n1 (stereo not drawn),99.2% (inactive)
16,C=C1CCC2C(C)(CO)C(O)CCC2(C)C1CC(NCc1ccccc1)C1=CCOC1=O (stereo not drawn),86.5% (inactive)
17,CCCCCCCCCCCC(=O)NCCC[N+](C)(C)CC(=O)[O-],85.5% (inactive)
18,CN(CCCCCl)P(=O)(OCc1ccc([N+](=O)[O-])o1)C(F)(F)C[C@H](NC(=O)CNC(=O)c1ccc(N=[N+]=[N-])cc1)C(=O)NCCc1ccc(O)cc1 (stereo partly drawn),98.1% (inactive)
19,NC(N)=Nc1nc2ccccc2o1,88.4% (inactive)

# System: SF-295 CNS
# Assay: as above
# Settings: 10 µM unless noted
row,Compound,growth
1,CN(C[C@H]1Cc2c(cccc2N2CCN(c3ncccn3)CC2)CN1)[C@H]1CCCc2cccnc21,44.4% (inactive)
2,COc1ccc(-c2cnoc2-c2ccc(OC)cc2O)cc1,26.9% (inactive)
3,COc1ccc(/C=N\NC(=O)CN2CCN(c3cc4c(cc3F)c(=O)c(C(=O)N/N=C/c3ccc(OC)c(OC)c3)cn4C3CC3)CC2)cc1OC,66.2% (inactive)
4,C1=Cc2ccccc2N(c2nnc(-c3ccccc3)o2)c2ccccc21,92% (inactive)
5,COc1ccc(-c2nc3sc(-c4cc(OC)c(OC)c(OC)c4)nn3c2/C=C2/C(=O)Nc3ccc(F)cc32)cc1,-17.2% (active)
6,O=C(Oc1ccccc1[N+](=O)[O-])C1CCCN1C(=O)OCc1ccccc1 (stereo not drawn),117% (inactive)
7,CC(C)(C)OC(=O)NC(CSCc1ccccc1)C(=O)ON1C(=O)CCC1=O (stereo not drawn),124% (inactive)
8,O=S(=O)(NCCCNc1nccc(-n2ccc3cccnc32)n1)c1ccc(Br)cc1,104% (inactive)
9,COc1ccc(/C=C2\Oc3cc(OCCCN4CCCC4)ccc3C2=O)cc1,98.7% (inactive)
10,Cc1csc(NC(c2ccc(Br)cc2)c2c(C)nc3ccccn23)n1 (stereo not drawn),74.7% (inactive)
11,Cn1c(=O)cc(NC(=O)CN2CCN(c3cc4c(cc3F)c(=O)c(C(=O)O)cn4C3CC3)CC2)[nH]c1=O,101% (inactive)
12,CC(C)(C)n1cc(-c2ccnc(NCCNS(=O)(=O)c3ccc(F)cc3)c2)c(-c2cccc(O)c2)n1,42.5% (inactive)
13,CC(C)(C)n1cc(-c2ccnc(NCCNS(=O)(=O)c3ccc(Cl)cc3)c2)c(-c2cccc(O)c2)n1,54.4% (inactive)
14,O=C1Nc2ccc3c(c2/C1=C\c1cc2c(cc1Br)OCO2)OCO3,11.2% (inactive)
15,Cc1ccc(N2CCN(C(C)C(N)=O)CC2)cc1 (stereo not drawn),103% (inactive)
16,COc1cc(NC(N)=NCCC(C)(C)Oc2ccc(C(F)(F)F)cc2)ncc1C#N,-40.7% (active)
17,CCc1ccc(-c2ccc(=O)n(-c3ccc(S(N)(=O)=O)cc3)n2)cc1,18.4% (inactive)
18,CC[N+](CC)=c1cc2oc3cc(N(C)C)ccc3nc-2cc1C,17.7% (inactive)
19,COc1cccc(-c2nc3sccn3c2-c2ccnc(NCCCNS(=O)(=O)c3ccc(F)cc3)c2)c1,18.6% (inactive)
20,N[C@H]1CN(C(=O)c2cc3cc(Br)c(F)c(F)c3[nH]2)C[C@@H]1O,104% (inactive)

row,Compound,growth
1,O=C(N/N=C/C=C\c1ccccc1)C(=O)N/N=C/C=C/c1ccccc1,104% (inactive)
2,O=C(O)COc1ccc(-c2cssc2=S)cc1,97.3% (inactive)
3,CCOC(=O)c1c(NS(=O)(=O)c2ccc(C)cc2)sc2c1CCC1(C2)OCCO1,93.1% (inactive)
4,Cc1nc2ncccc2nc1Nc1ccc(S(=O)(=O)Nc2ccccn2)cc1,104% (inactive)
5,Fc1ccc(Nc2ncnc3ccc(-c4cnc5[nH]ccc5c4)cc23)cc1Cl,-32.2% (active)
6,COc1ccc(C2C(C#N)=C(N)Oc3c2ccc2ccccc32)cc1 (stereo not drawn),24.2% (inactive)
7,COc1ccc(C(=O)N2NC(=O)/C(=C/c3cn(-c4ccccc4)nc3-c3ccccc3)N=C2c2ccccc2)cc1,86.9% (inactive)
8,C=C1C(=O)O[C@H]2[C@H]1CC/C(Cn1cc(CNC(=O)Cc3cn(C(=O)c4ccc(Cl)cc4)c4ccc(OC)cc34)nn1)=C\CC[C@@]1(C)O[C@@H]21,83.5% (inactive)
9,CCCCC(CC)OC(=O)C(Br)CC (stereo not drawn),97.5% (inactive)
10,O=C1/C(=C/c2ccccc2)Oc2ccc(O)c(I)c21,104% (inactive)
11,COC(=O)c1cc2cc(-c3ccc(OC)cc3)cnc2[nH]1,0.983% (active)
12,c1coc(CNc2ccnc(Nc3ccc(OCCN4CCCCC4)cc3)n2)c1,95.1% (inactive)
13,COc1ccc2[nH]c(C(=O)OCc3ccc4c(Cl)cc(Cl)c(O)c4n3)cc2c1,67.8% (inactive)
14,CCOC(=O)C1CCNC(=O)C1=O (stereo not drawn),122% (inactive)
15,O=C(O)C1CCCCN1c1nc(Cl)nc(Cl)n1 (stereo not drawn),101% (inactive)
16,C=C1CCC2C(C)(CO)C(O)CCC2(C)C1CC(NCc1ccccc1)C1=CCOC1=O (stereo not drawn),111% (inactive)
17,CCCCCCCCCCCC(=O)NCCC[N+](C)(C)CC(=O)[O-],101% (inactive)
18,CN(CCCCCl)P(=O)(OCc1ccc([N+](=O)[O-])o1)C(F)(F)C[C@H](NC(=O)CNC(=O)c1ccc(N=[N+]=[N-])cc1)C(=O)NCCc1ccc(O)cc1 (stereo partly drawn),101% (inactive)
19,NC(N)=Nc1nc2ccccc2o1,112% (inactive)
